Reference: PubChem BioAssay
Results with a measured potency or affinity are listed apart. Calls of active or inactive are those of the source. The rule behind the calls is not given here.

Target: Plasmodium falciparum protein kinase 6 (PK6, PF3D7_1337100) (UniProt Q8IDW1)
Experiment: PfPK6 kinase inhibitors, biochemical, TCAMS library (AID 1159586)
Conditions: recombinant PfPK6, Kinase-Glo ATP depletion luminescence

Sequence of Plasmodium falciparum protein kinase 6 (PK6, PF3D7_1337100) (Q8IDW1 1-305): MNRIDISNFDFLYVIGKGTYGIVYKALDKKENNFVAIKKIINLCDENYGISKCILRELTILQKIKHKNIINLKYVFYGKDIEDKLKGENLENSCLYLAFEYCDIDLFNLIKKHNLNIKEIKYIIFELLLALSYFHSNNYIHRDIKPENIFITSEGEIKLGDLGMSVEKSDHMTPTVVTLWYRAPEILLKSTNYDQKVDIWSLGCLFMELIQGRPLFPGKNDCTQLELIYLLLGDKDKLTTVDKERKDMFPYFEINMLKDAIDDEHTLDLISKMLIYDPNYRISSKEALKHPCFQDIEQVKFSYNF

SMILES	outcome
CC1(C)C[C@@H]2C[C@@](C)(CN2C(=O)c2cc(C(C)(C)C)nn2Cc2ccccc2)C1	inactive
Brc1ccsc1-c1nc(NCCC(c2ccccc2)c2ccccc2)no1	inactive
Cc1[nH]c(C)c(-c2ccc(OCCn3cnc(Cl)c3Cl)cc2)c(=O)c1Br	inactive
COc1ccc2nc(C)cc(NN=Cc3ccc(Cl)cc3)c2c1	inactive
CN1CCC(NCc2ccc(-c3cccc(S(=O)(=O)NCCc4ccccn4)c3)cc2)CC1	inactive
Cc1cccc(Cl)c1S(=O)(=O)Nc1cccc(CCN2CCC(N3CCCCC3)CC2)c1	inactive
C=CCc1cc(C)ccc1OCCCON1C(N)=NC(N)=NC1(C)C	inactive
O=C(/C=C/c1ccsc1)N1CCC(CCN2CCC(c3c[nH]c4ccccc34)CC2)CC1	inactive
NC(=NCc1ccc(Cl)c(Cl)c1)NC(=NCCCCCCN=C(NC(N)=NCc1ccc(Cl)c(Cl)c1)N1CCCCC1)N1CCCCC1	inactive
O=C(/C=C/c1ccc(Cl)cc1)NCCCCCN1CCCC(C(=O)Nc2ccc(Cl)c(Cl)c2)C1 (stereo not drawn)	inactive
COc1cc(Nc2ccnc3cc(-c4ccncc4)ccc23)cc(OC)c1OC	inactive
CCOc1cc(C(=O)NC2CCN(Cc3ccccc3)CC2)ccc1-c1nc2cc(Cl)c(Cl)cc2[nH]1	inactive
Cc1[nH]c(C)c(-c2ccc(Oc3cccc(Cl)c3)cc2)c(=O)c1Br	inactive
COc1cccc(Nc2c(C(N)=O)cnc3ccc(-c4ccc(S(C)=O)cc4)cc23)c1 (stereo not drawn)	inactive
COc1ccc(CN2CCCN(Cc3ccc(C(=O)Nc4ccc(Cl)cc4)cc3)CC2)cc1	inactive
Nc1nc(N)c2c(ccc3c2ccn3CCCCO)n1	inactive
CCNC(=O)N[C@@H]1CN[C@@H](C#Cc2cc3c(Nc4ccc(OCc5cccc(F)c5)c(Cl)c4)ncnc3s2)C1	inactive
CS(=O)(=O)CCNCc1cc(-c2cc3ncnc(Nc4ccc(OCc5cccc(F)c5)c(Cl)c4)c3s2)cs1	inactive
COc1ccccc1CCN1CCC(CN(C)Cc2ccc(O)c(Cl)c2)CC1	inactive
O=c1cc(NCCCNCc2cccc(SC(F)(F)F)c2)[nH]c2ccccc12	inactive
CCCCCCN=C(N)c1ccc(OCCCCCOc2ccc(C(N)=NCCCCCC)cc2)cc1	inactive
COc1ccc(NC(=O)c2ccc(-c3ccc(-c4cccnc4)cc3)c(C)c2)cc1OCCN(C)C	inactive
COc1ccc2nccc(NC(=O)N3CCC(NCc4cc5ccccc5[nH]4)CC3)c2n1	inactive
